Compound activity from PubChem BioAssay.
Cycloheximide cs: counter-screen hit for Shiga toxin inhibitors, cycloheximide. 300,000 tested, 12% active. cell reporter, cycloheximide protein synthesis inhibition counterscreen. AID 2314. max response, %; in the data active means max response mostly above about 13%, no sharp cut-off; inactive means mostly below about 14%; further: read at 38.3 µM for the half of the compounds with a filed dose; 0% is about no effect
Shiga inhibitor: blocks Shiga toxin action in Vero cells | AID 2315 | 290,000 tested, 9.2% active | inhibition, % at 38.7 µM | Vero cells, Shiga toxin protein synthesis inhibition reporter; in the data active means inhibition mostly above about 28%, no sharp cut-off; inactive means mostly below about 43%; further: 0% is about no effect
Sm TGR block: inhibitors of Schistosoma mansoni thioredoxin glutathione reductase. Q962Y6. purified TGR, DTNB reduction, TNB absorbance 405 nm. Potency, µM (titrated, usually from 114 µM), inactives show at the highest dose activity change, negative = inhibition, hits mostly inhibitors. 360,000 tested, 3% active. AID 485364; further: potency means the concentration at half of the fitted maximal effect; on the % scale 0 is the no-effect control and ±100 the full control effect; nearly all actives have a fitted effect of over 60% in size
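TGR 20 nM + NADPH 100 uM (dispensed conc.), cpd preinc 15 min RT; start with NADPH (500 uM addition) then DTNB (15 mM addition). Kinetic TNB absorbance, 405 nm filter. Four-parameter Hill fit across titration.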
TbPYK inhibitor: T. brucei pyruvate kinase inhibition. TbPYK enzyme, Kinase-Glo Plus ATP luminescence, 45 min. AID 624173. 410,000 tested, 0.12% active. Potency, µM (highest dose often 76.8 µM), for the others: top-dose activity, negative = inhibition, hits mostly inhibitors; further: potency means the concentration at half of the fitted maximal effect; on the % scale 0 is the no-effect control and ±100 the full control effect; nearly all actives have a fitted effect of over 50% in size
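Luminescence from Kinase-Glo Plus, added after a 45-minute room-temperature reaction, served as the end-point read-out. The enzyme and substrate were preincubated with compound before ADP (130 uM final) initiated turnover. Concentration-effect curves came from normalized qHTS data.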
LmPK inh: inhibitors of Leishmania mexicana pyruvate kinase; Q27686; purified LmPK, Kinase-Glo ATP luminescence, 1 h; Potency, µM (highest dose often 57.5 µM), for the others: at the highest dose activity change, negative = inhibition, most hits filed as inhibitors; 290,000 tested, 0.37% active; further: potency means the concentration at half of the fitted maximal effect; on the % scale 0 is the no-effect control and ±100 the full control effect
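Purified LmPK (0.1 nM) converted ADP (0.1 mM) to ATP with PEP (0.5 mM) in imidazole buffer pH 7.2 with KCl and MgCl2, 1 h at room temperature. ATP was read by Kinase-Glo luminescence; data normalized to uninhibited and no-enzyme controls.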
Giardia FBPA inh: inhibitors of Giardia lamblia fructose-1,6-bisphosphate aldolase. 290,000 tested, 0.71% active. AID 2451. Potency, µM (top dose mostly 59.6 µM), inactives show at the highest dose activity, negative = inhibition, most hits filed as inhibitors. A8B2U2. purified Giardia FBPA; further: potency means the concentration at half of the fitted maximal effect; on the % scale 0 is the no-effect control and ±100 the full control effect; nearly all actives have a fitted effect of over 55% in size
Target sequence (A8B2U2 whole entry, looked up): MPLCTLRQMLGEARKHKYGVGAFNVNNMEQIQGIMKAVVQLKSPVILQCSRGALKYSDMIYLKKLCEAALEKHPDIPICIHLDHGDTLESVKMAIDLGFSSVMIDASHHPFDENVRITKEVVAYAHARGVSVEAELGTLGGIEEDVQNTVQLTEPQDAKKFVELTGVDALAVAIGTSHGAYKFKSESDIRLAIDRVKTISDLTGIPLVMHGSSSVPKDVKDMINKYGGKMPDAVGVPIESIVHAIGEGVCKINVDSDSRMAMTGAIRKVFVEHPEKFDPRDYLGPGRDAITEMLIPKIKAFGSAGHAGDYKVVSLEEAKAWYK
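Giardia FBPA (40 nM reagent) was preincubated 10 min at RT with compound (up to 57.5 uM final), then substrate plus GAPDH/TPI/NAD/arsenate coupling system with diaphorase/resazurin was added; resorufin fluorescence (525/598 nm) was read after 20 min.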
The depositor's hits bear a star; ? = inconclusive; / = no result shown; + = active, no number; [ ] = dose if it differs, or a comment. The full list was thinned out, with hits kept by preference. Unless noted, the call rests on the fitted dose curve; in most records, active means well fitted curve in the direction sought with a large enough effect; inconclusive means small, poorly fitted or top-dose-only effect, or another doubt; inactive means no such curve, though single readings can be large; an effect the other way counts as inactive or inconclusive.

SMILES	Cycloheximide cs	Shiga inhibitor	Sm TGR block	TbPYK inhibitor	LmPK inh	Giardia FBPA inh
CSc1ncc(C(=O)Nc2ccccc2C(F)(F)F)c(-c2ccccc2)n1	/	/	23%	-9%	/	/
Cc1ccccc1C(=O)N1[C@@H](C(C)C)COc2cc(Br)ccc2S1(=O)=O	/	/	/	4%	/	/
O=C(OCc1ccc(F)cc1)c1ccc2c(c1)-c1ccccc1C2=O	2	-9	-14%	-11%	3%	/
O=C(C[C@H]1C/C=C\C[C@H](NC(=O)OCC2c3ccccc3-c3ccccc32)C(=O)O[C@H](c2ccccc2)CNC1=O)N[C@H](CO)Cc1ccccc1	/	/	/	1%	/	/
N#Cc1cc2c(nc1SCc1ccccc1)CCCCC2	9	56	8%	-25%	4%	6%
CC1(C)Cc2c(C#N)c(N3CCN(C(=O)c4ccco4)CC3)nc(Cc3ccccc3)c2CO1	-7	-17	0%	1%	8%	-2%
Cc1ccc(C2C=C(c3ccccc3)Nc3nc(NS(=O)(=O)c4ccc(C)cc4)nn32)cc1 (stereo not given)	/	/	-21%	7%	/	/
CN(C(=O)c1cc(COc2ccc(F)c(F)c2)on1)C1CCOC1 (stereo not given)	31*	33	-4%	-4%	1%	/
CC(=O)c1ccc(OC2C=CC(C#Cc3ccc(Br)cc3)OC2CO)cc1 (stereo not given)	/	/	/	/	/	-4%[12.9 µM]
Brc1ccc(/C=N/Nc2ccccn2)cc1	40*	182*	0%	-8%	6%	-18%
COC(=O)c1ccc(NC(=S)NC2CC2)cc1	13	21	16µM*	4%	1%	2%
CN(Cc1ccccn1)C(=O)c1cc(COc2ccc(F)cc2Cl)on1	/	/	/	3%	/	/
CCOC(=O)N1CCN(Cc2nc3ccc([N+](=O)[O-])cc3c(=O)n2-c2ccc(OC)cc2OC)CC1	-5	-15	40µM*	0%	3%	-4%
NC(=O)NNC1=Nc2cccc3cccc1c23	11	56	4%	1%	3%	-9%
Cc1cccc(CC(=O)Nc2ccc(C(=O)N3CCCCC3)cc2)c1	14*	20	0%	2%	-6%	-10%
CC(=O)Nc1ccc2nc(NC(=O)c3cccnc3)sc2c1	27*	46*	-15%	6%	-9%	4%
Cc1cc(NC(=O)CCC2CCCCC2)no1	25*	61*	-3%	-4%	1%	2%
CN(C)/C=N/c1ncnc2c1cnn2-c1ccc(C(F)(F)F)cn1	41*	77*	-7%	-16%	2%	7%
Cc1ccc(S(=O)(=O)N2CCC(C(=O)N3CCCC(C(F)(F)F)C3)CC2)cc1C (stereo not given)	/	/	0%	1%	/	/
COCc1c(C(=O)Nc2ccc(Cl)cc2F)oc2ccccc12	29*	185*	3%	1%	1%[11.5 µM]	-2%
O=c1c(-c2cc3ccccc3o2)[n+]([O-])c2ccccc2n1OCc1ccccn1	48*	101*	-20%	-9%	-6%	-6%
CN(C)C(Cc1ccccc1)C(=O)c1c[nH]c2ccccc12 (stereo not given)	28*	63	-14%	-7%	-1%	0%
O=C(O/N=C(\c1ccccc1)c1ccccn1)c1cccc2ccccc12	14*	12	2%	-11%	2%	-4%
CCOc1ccc(CNC(=O)c2cccc(NC(=O)N3CCSc4ncccc43)c2)cc1OC	/	/	1%	3%[15.4 µM]	/	/
O=C(Nc1nnc(SCC(=O)N2CCCc3ccccc32)s1)c1ccc2ccccc2c1	37*	58*	1%	11%	-3%	9%
SMILES	Cycloheximide cs	Shiga inhibitor	Sm TGR block	TbPYK inhibitor	LmPK inh	Giardia FBPA inh
O=C(Nc1cccnc1)Nc1ccccc1Cl	26*	93	-2%	1%	1%	1%
Cc1cc(Cl)ccc1NC(=S)NCc1ccc(Cl)cc1	-1	10	2%	3%	0%	11%
Cc1ccc(NC(=O)COC(=O)c2nn(C)c(=O)c3ccccc23)cc1F	/	/	/	0%	/	/
CC1(C)OC(=O)C(=NNc2ccc(C(=O)O)cc2)C(=O)O1	15	17	-2%	5%	3%	-4%
COc1ccc(N(CC(=O)NCc2ccccc2Cl)S(=O)(=O)c2c(C)[nH]c(=O)[nH]c2=O)cc1	/	/	-1%	0%	/	/
CCCC(C)NC(=O)c1sc2nc3n(c(=O)c2c1C)CCC3 (stereo not given)	17*	29	5%	4%	0%	3%
COc1ccc(C[C@H]2CN3C(=NC[C@@H]3Cc3ccccc3)N2CCNC(=O)c2ccc(C)c(Br)c2)cc1	-1	-10	11µM*	-5%	6%	5%
CCCSC1=C(C#N)C(c2cccs2)C(C(=O)Nc2ccccc2)=C(C)N1 (stereo not given)	5	12	35µM*	2%	2%	-1%
C=C1CCN(Cc2ccccc2)S(=O)(=O)c2ccccc21	1	10	-5%	2%	6%	-25%
Cc1oc2ncn(C)c(=O)c2c1C(=O)NCCCN1CCCCC1C (stereo not given)	/	/	-4%	-2%	/	/
CC(=O)c1ccc(-n2c(CCC(=O)O)ccc2-c2ccc(C)cc2)cc1	-3	-6	18µM*	-4%	-1%	19%
CCc1cccc(NC(=O)Nc2cccs2)c1	28*	+	0%	-13%	-1%	-17%
CCN1CC(CNC(=O)c2ccc3nc(Cc4cccc(Cl)c4)oc3c2)CC1=O (stereo not given)	-1	-12	4%	0%	-3%	4%
CC(C)CCn1nnnc1C(c1ccc(N(C)C)cc1)N1CCN(C(=O)c2ccco2)CC1 (stereo not given)	-1	1	45µM*	0%	0%	-3%
CSc1ccc(/C=C(\C#N)C(=O)Nc2cccc(C)c2)cc1	22*	36	-6%	-9%	-6%	1%
CCOC(=O)C1CCCN(C(=O)c2ccc3c(c2)sc2nc(-c4cccc(OC)c4)cn23)C1 (stereo not given)	/	/	-11%	6%	/	/
Cn1c(CN2CCCC2)nc2cc(NC(=O)COc3ccccc3)ccc21	-4	42	2%	2%	0%	0%
CCCC(=O)N(C)c1nnc(-c2ccc(OC)cc2)s1	13*	46	-1%	-6%	-3%	2%
c1ccc(Nc2nc(-c3cccnc3)cs2)nc1	57*	104*	5%	-1%	-18%	0%
CC(C)Oc1ccc(C(=O)N(Cc2ccc(N(C)C)cc2)Cc2ccco2)cc1	/	/	8%	-7%	/	/
N#C/C(=C/c1cccc(O)c1)C(=O)NCc1ccc(Cl)cc1	-3	12	-1%	-3%	3%	-7%
Cc1nc(NC2CCCCC2)c2nc(-c3ccccc3)n(CCCN3CCOCC3)c2n1	/	/	/	/	/	3%
CN(C)CCCSc1ccccc1NC(=O)/C=C\c1ccccc1	/	/	/	/	/	1%
CCNC(=S)/C(=C(/[O-])c1ccc([N+](=O)[O-])cc1)[n+]1ccccc1	2	-14	-8%	-12%	5%	-10%
O=C(Nc1ccc(Br)cc1)C1CCCN1S(=O)(=O)c1ccc(F)cc1 (stereo not given)	/	/	-3%	5%	/	/
CC(=O)Nc1ccn(C2OC(C(COC(C)=O)NC(=O)C(COCc3ccccc3)NC(=O)OC(C)(C)C)C(OC(C)=O)C2OC(C)=O)c(=O)n1 (stereo not given)	-1	-4	/	/	/	7%
CCc1cccc(C)c1NC(=O)CCn1c(=O)c2cccn2c2ccccc21	/	/	0%	-2%	/	/
